DT40 TDP1 no CPT: qHTS for Inhibitors of human tyrosyl-DNA phosphodiesterase 1 (TDP1): qHTS in cells in absence of CPT | Potency, µM (titrated, usually from 46.2 µM), without a hit: at the highest dose activity change, negative = growth inhibition, hits mostly inhibitors | 420,000 compounds, 15% hits | DT40 Tdp1-/- hTDP1 cells, no CPT, ATP luminescence, 48 h | AID 686978, 2013; further: nearly all actives have a fitted effect of over 55% in size
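DT40 Tdp1-/-;hTDP1 cells, no CPT (DMSO vehicle only), 400 cells/well; compounds pin-transferred; ≥48 hr, 37 °C; CellTiter-Glo 30 min RT dark, luminescence read.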
DT40 TDP1 CPT: qHTS for Inhibitors of human tyrosyl-DNA phosphodiesterase 1 (TDP1): qHTS in cells in presence of CPT | chicken DT40 Tdp1-/-;hTDP1 cells + 20 nM CPT, ATP luminescence, 48 h | Potency, µM (top dose mostly 46.2 µM), inactives show top-dose activity change, negative = growth inhibition, usual class: inhibitors | 420,000 compounds, 12% hits | AID 686979, 2013; further: nearly all actives have a fitted effect of over 55% in size
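Chicken DT40 Tdp1-/- cells stably complemented with human TDP1 were seeded at 400 cells/well in medium containing 20 nM camptothecin, exposed to pin-transferred compounds, and grown at 37 °C for at least 48 hr. Viability was read as ATP luminescence.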
12-LOX inh: Primary qHTS assay for inhibitors of human arachidonate 12S-lipoxygenase (ALOX12): Round 2; Polyunsaturated fatty acid lipoxygenase ALOX12 (Homo sapiens), P18054; purified 12hLO, xylenol orange hydroperoxide absorbance; Potency, µM (highest dose often 108 µM), inactives show at the top dose activity change, negative = inhibition, actives largely listed as inhibitors; 580,000 compounds, 1.1% hits; AID 1671190, 2021
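Purified human 12hLO (150 nM final) in 25 mM Hepes, 0.01% Triton X-100, pH 7.0 was preincubated 15 min at room temperature with compound. Then 40 uM arachidonic acid was added, 30 min. Hydroperoxide was read by Fe-XO absorbance ratio 573/405 nm.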
Gal4-VP16 FLuc: VP16 counterscreen qHTS for inhibitors of ROR gamma transcriptional activity; Drosophila S2 Gal4-VP16 UAS-luciferase, luminescence, 20 h; AID 2546, 2010; Potency, µM (series often up to 53.6 µM), for inactives: at the top dose activity, negative = inhibition, actives largely listed as inhibitors; 310,000 compounds, 3.5% hits;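 further: Gal4-VP16 expression switched on by copper sulfate through the metallothionein promoter; nearly all actives have a fitted effect of over 50% in size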
RORgamma inh: qHTS for inhibitors of ROR gamma transcriptional activity | Drosophila S2 Gal4-RORgamma UAS-luciferase reporter, 20 h | 310,000 compounds, 5.4% hits | Nuclear receptor ROR-gamma (Mus musculus), P51450 | Potency, µM (highest dose often 53.6 µM), without a hit: top-dose activity change, negative = inhibition, actives largely listed as inhibitors | AID 2551, 2010; further: nearly all actives have a fitted effect of over 60% in size
Target sequence (P51450 whole entry, looked up, the tested form may be a part): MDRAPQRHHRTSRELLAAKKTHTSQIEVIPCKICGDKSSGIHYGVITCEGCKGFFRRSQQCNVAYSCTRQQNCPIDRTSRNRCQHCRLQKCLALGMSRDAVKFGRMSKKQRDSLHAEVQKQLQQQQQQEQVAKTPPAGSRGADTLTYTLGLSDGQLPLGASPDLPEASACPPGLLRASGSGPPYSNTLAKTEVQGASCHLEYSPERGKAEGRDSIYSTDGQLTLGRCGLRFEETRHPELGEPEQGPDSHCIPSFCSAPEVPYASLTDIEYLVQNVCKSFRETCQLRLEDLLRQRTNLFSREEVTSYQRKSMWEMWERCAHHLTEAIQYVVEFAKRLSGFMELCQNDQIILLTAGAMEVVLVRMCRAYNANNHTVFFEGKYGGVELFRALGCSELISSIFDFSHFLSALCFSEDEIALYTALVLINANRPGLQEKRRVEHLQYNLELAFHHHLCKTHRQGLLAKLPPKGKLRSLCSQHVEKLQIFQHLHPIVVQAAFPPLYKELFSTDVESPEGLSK
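Drosophila Schneider cells stably carrying a metallothionein-driven Gal4 DBD–ROR gamma fusion and a UAS-Photinus luciferase reporter were exposed to compound for 1 hr, then induced with copper sulfate (700 uM final) for 20 hr at ambient temperature before luminescence reading.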
ELG1 repair inh: qHTS screen for small molecules that inhibit ELG1-dependent DNA repair in human embryonic kidney (HEK293T) cells expressing luciferase-tagged ELG1 | HEK293T ELG1-luciferase reporter, luminescence, 16 h; DNA damage induced by 5-fluorouridine | Potency, µM (highest dose often 46.1 µM), for inactives: at the highest dose activity change, negative = inhibition, hits mostly inhibitors | 330,000 compounds, 2.3% hits; further: nearly all actives have a fitted effect of over 55% in size
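DMSO vehicle served as the neutral condition. Each well held 2,000 cells given 5-fluorouridine plus compound; after 16 hr at 37 °C/5% CO2, ONE-Glo was added and luciferase measured 30 min later.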
* = called active by the depositor; ? = inconclusive; · = no result given; ! = not active in a repeat; [ ] = another dose, or the depositor's remark. Hits are enriched below; roughly 15% of the tested compounds scored in any of these assays. The call rests on the fitted dose curve; in most records, active means well fitted curve in the direction sought with a large enough effect; inconclusive means small, poorly fitted or top-dose-only effect, or another doubt; inactive means no such curve, though single readings can be large; an effect the other way counts as inactive or inconclusive. On the % scale 0 is the no-effect control and ±100 the full control effect; potency means the concentration at half of the fitted maximal effect.

SMILES | DT40 TDP1 no CPT | DT40 TDP1 CPT | 12-LOX inh | Gal4-VP16 FLuc | RORgamma inh | ELG1 repair inh
CC(=O)O[C@@]12CO[C@@H]1C[C@@H](O)[C@@]1(C)C(=O)[C@H](O)C3=C(C)[C@@H](OC(=O)[C@H](O)[C@@H](NC(=O)c4ccccc4)c4ccccc4)C[C@@](O)([C@@H](OC(=O)c4ccccc4)C12)C3(C)C (stereo partly specified) | 0.065µM* | 0.046µM* | 21% | ? | ? | ?
COC1CC(OC2CCC3(C)C(CC[C@@H]4[C@@H]3CCC3(C)C(C5=CC(=O)OC5)C(OC(C)=O)CC43O)C2)OC(C)C1O (stereo partly specified) | · | · | -4% | · | · | ·
CC[C@H]1CN2CC[C@H]1C[C@@H]2CNC(=O)c1ccccc1 | · | · | 45%[176 µM] | · | · | ·
COc1cccc(C(c2nnnn2C2CCCC2)N2CCC3(CC2)C(=O)NCN3c2ccccc2)c1OC (stereo unspecified) | 15µM* | ? | -3% | · | · | ·
O=C(COc1ccccc1)N1CCN(Cc2c[nH]c3ccccc23)CC1 | 8.2µM* | 3.7µM* | -21% | 0% | -12% | -22%
COC(=O)C1=C(c2cc3ccccc3o2)C[C@@H]2CC[C@H]1N2C(=O)NCc1ccco1 | · | 16µM* | -4% | · | · | ·
COc1ccc(OCC(=O)N2CCN(Cc3c[nH]c4ccccc34)CC2)cc1 | 3.7µM* | 1.6µM* | ? | 0% | 18% | ?
CCOC(=O)c1cc(C)sc1/N=C/C1C(=O)NC(=S)NC1=O | -18% | 4% | -10% | 4% | 16µM* | 9%
Cc1noc(-c2ccc(N3CC4CC(C3)c3cccc(=O)n3C4)nc2)n1 (stereo unspecified) | · | · | 4% | · | · | ·
O=C(NC1CCCCC1)[C@H]1CN2CCC1C[C@@H]2Cn1cc(CSc2ccccc2)nn1 (stereo partly specified) | · | · | 8% | · | · | ·
Oc1cccc2nc3ccccc3nc12 | ? | ? | 10% | 5µM* | ? | -11%
Cc1cccc(-n2c(/C=C/c3cn(C)c4ccccc34)nc3ccccc3c2=O)c1 | 9.2µM* | 6.5µM* | ? | · | · | ·
COc1cc(CC(C)N)cc(OC)c1OC (stereo unspecified) | -6%[92.5 µM] | 4%[92.5 µM] | · | · | · | ·
COc1ccc(/C=C/c2nc(-c3ccccc3O)n(-c3ccccc3)n2)cc1OC | 10µM* | 10µM* | 2% | · | · | ·
N#Cc1cccc(NC(=O)NC[C@H]2C[C@@H]3CCN2C[C@@H]3CN2CCN(c3ccccc3)CC2)c1 | · | · | 5% | · | · | ·
Cc1cc(=O)oc2cc(OCC(=O)N3CCN(C(C)c4ccccc4)CC3)c(Cl)cc12 (stereo unspecified) | ? | ? | 4% | · | · | 21µM*
O=C(c1ccc2c(c1)OCO2)N1[C@H]2CC[C@@H]1c1cnc(-c3ccccc3)nc1C2 | · | · | -5% | · | · | ·
CCOC(=O)c1ccc(-[n+]2c(-c3ccccc3)cc(-c3ccccc3)cc2-c2ccccc2)cc1 | 0.73µM* | 1µM* | · | · | · | ?
COC(=O)C1=C(c2ccccc2OCc2ccccc2)C[C@@H]2CC[C@H]1N2C(=O)NCc1ccc(C(F)(F)F)cc1 | ? | ? | 7% | · | · | -28%
O=C1NC(=O)C(=CN2CCc3ccccc32)C(=O)N1 | -5% | ? | -3% | -4% | -19% | ?
COC(=O)C1=C(c2ccc(OC(F)(F)F)cc2)C[C@@H]2CC[C@H]1N2C(=O)N1CCOCC1 | 1.8µM* | 2.6µM* | 30% | · | · | 22%
CCCNC1CCc2ccccc2C1 (stereo unspecified) | · | · | 72% | · | · | ·
O=C1CS(=O)C2(CCNCC2)N1C1CCCC1 (stereo unspecified) | · | · | 9% | · | · | ·
Cc1ccc2oc(-c3ccccc3)cc(=O)c2c1 | -17% | -28% | · | ? | ? | ·
c1ccc2c(N3CCNCC3)cccc2c1 | ? | 18µM* | ? | · | · | ·
SMILES | DT40 TDP1 no CPT | DT40 TDP1 CPT | 12-LOX inh | Gal4-VP16 FLuc | RORgamma inh | ELG1 repair inh
Cc1ccc(C(=O)NC[C@H]2C[C@@H]3CCN2C[C@@H]3c2cc(-c3cccs3)nn2C)cc1 | · | · | 62%[176 µM] | · | · | ·
O=[N+]([O-])c1ccc(CNCCc2ccccc2)cc1 | ? | -22% | ? | 0% | 7%[1.91 µM] | 7%
CC(=O)c1cn(CCCOc2ccccc2)c2ccccc12 | 16µM* | ? | -3% | 6.3µM* | ? | -7%
COc1cc(/C=C/c2ccc3ccccc3[n+]2C)cc(OC)c1OC | 13µM* | ? | · | · | · | ·
COC(=O)C1=C(c2ccc(S(C)(=O)=O)cc2)C[C@@H]2CC[C@H]1N2C(=O)N1CCC(C)CC1 | ? | ? | 2% | · | · | ·
COc1ccc(C(c2nnnn2-c2c(C)cccc2C)N2CCC3(CC2)C(=O)NCN3c2ccccc2)cc1 (stereo unspecified) | 21µM* | 15µM* | -23% | · | · | ·
O=C(CCl)c1ccc(Cl)cc1Cl | 14µM* | 22µM* | ? | ? | 8.9µM* | ·
CC(C)NC(=O)NC[C@H]1C[C@@H]2CCN1C[C@@H]2c1cc(C2CCCCC2)nn1C | · | · | 28%[176 µM] | · | · | ·
Cc1ccc(C)c(N2CCN(C(=O)CCS(=O)(=O)c3ccc4c(c3)oc(=O)n4C)CC2)c1 | 15µM*! | 16µM* | -13% | -3% | 3% | -4%
COc1ccc(OCC(=O)N2CCN(Cc3cc(=O)n4nc(-c5ccc(OC)cc5)sc4n3)CC2)cc1 | 21µM* | 15µM* | -13% | · | · | ·
O=c1ccc(-c2ccccc2F)c2n1C[C@H]1C[C@@H]2CN(S(=O)(=O)c2ccccc2)C1 | · | · | 48%[176 µM] | · | · | ·
O=[N+]([O-])/C=C\c1ccc2c(c1)OCO2 | · | · | 11µM* | · | · | ·
COC(=O)C1=C(c2ccc(F)cc2F)C[C@@H]2CC[C@H]1N2C(=O)N1CCCCC1 | 18µM* | 13µM* | -4% | · | · | 14%
COc1ccc(CN2CCN(C(=O)Cc3ccccc3)CC2)cc1OC | 0% | -24% | ? | · | · | ·
C#CCN(C)C[C@H]1CN2CC[C@H]1C[C@@H]2CNC(=O)NC(C)C | · | · | 34%[176 µM] | · | · | ·
Nc1ccccc1C(=O)OCC(=O)N1CCc2ccccc21 | -9% | -3% | -22% | ? | 43% | ?
